Compound activity: PubChem BioAssay, National Center for Advancing Translational Sciences (NCATS)
AMA1 RON2 block: qHTS for Inhibitors of AMA1-RON; Towards Development of Antimalarial Drug Lead: Primary Screen. Plasmodium falciparum AMA1 (3D7) - RON2 peptide interaction. AlphaScreen AMA1-biotinylated RON2 peptide binding. Potency, µM (series often up to 58.2 µM), inactives show at the top dose activity change, negative = inhibition, usual class: inhibitors. 0.2% of 360,000 active. AID 720542, 2013;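 note: potency is the fitted concentration of half-maximal effect; 0% = vehicle wells and -100% = peptide control; nearly all actives have a fitted effect of over 45% in size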
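AMA1 (3D7) with his tag at 25 nM final met compounds first, then biotinylated RON2 peptide at 25 nM; detection used donor plus acceptor beads, 10 µg/mL apiece, read by AlphaScreen after 30 min at room temperature.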
Pf growth 96h: Primary qHTS for delayed death inhibitors of the malarial parasite plastid, 96 hour incubation; P. falciparum luciferase reporter growth, 96 h; Potency, µM (top dose mostly 28.7 µM), for inactives: top-dose activity change, negative = inhibition, actives largely listed as inhibitors; AID 504834, 2011; 6.9% of 320,000 active; note: potency is the fitted concentration of half-maximal effect; % is set by controls: 0 for no effect and ±100 for the full control effect
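Compounds incubated with erythrocytes infected by luciferase-expressing P. falciparum (2% hematocrit, 0.05% parasitemia final) for 96 hours, 37 C in 5% CO2. Growth inhibition scored as decreased luciferase luminescence.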
Cycloheximide cs: Cycloheximide Counterscreen for Small Molecule Inhibitors of Shiga Toxin. cell reporter, cycloheximide protein synthesis inhibition counterscreen. max response, %. 12% of 300,000 active; in the data active = max response mostly above about 13%, no sharp cut-off; inactive = mostly below about 14%; note: read at 38.3 µM for the half of the compounds with a filed dose; 0% is about no effect
HCV inhibitor: qHTS Assay for Inhibitors of Hepatitis C Virus (HCV). AID 651820, 2012. 3.4% of 340,000 active. Huh7.5.1 HCVcc-Cre infection, luciferase reporter, 44 h. Potency, µM (top dose mostly 41.8 µM), for inactives: at the top dose activity change, negative = inhibition, hits mostly inhibitors; note: potency is the fitted concentration of half-maximal effect; % is set by controls: 0 for no effect and ±100 for the full control effect
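Cells seeded at 1,000/well and cultured 4 h, then compounds added followed by HCVcc-Cre virus (~0.5 moi). After 44 h further culture, luciferase substrate was added, plates held 15 min at room temperature, and luminescence read for 15 sec.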
Pf growth 48h: Primary qHTS for delayed death inhibitors of the malarial parasite plastid, 48 hour incubation. P. falciparum luciferase growth in erythrocytes, 48 h. Potency, µM (highest dose often 28.7 µM), without a hit: at the top dose activity change, negative = inhibition, actives largely listed as inhibitors. 5.9% of 310,000 active. AID 504832, 2011; note: potency is the fitted concentration of half-maximal effect; % is set by controls: 0 for no effect and ±100 for the full control effect
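Read-out is firefly luciferase luminescence from an integrated reporter in P. falciparum, so falling signal marks reduced parasite growth. Infected erythrocytes were at 2% hematocrit and 0.1% parasitemia (final) in Albumax-supplemented RPMI 1640.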
Shiga inhibitor: A qHTS for Small Molecule Inhibitors of Shiga Toxin; Vero cells, Shiga toxin protein synthesis inhibition reporter; inhibition, % at 38.7 µM; 9.2% of 290,000 active; in the data active = inhibition mostly above about 28%, no sharp cut-off; inactive = mostly below about 43%; note: 0% is about no effect
* hit, by the source's call; i = inactive; ? = inconclusive; / = not tested or not shown; [ ] = another dose, or the depositor's remark. Hits are enriched below; roughly 21% of the tested compounds scored in any of these assays. Unless noted, calls come from the whole dose curve; as a rule, active = well fitted curve in the direction sought with a large enough effect; inconclusive = small, poorly fitted or top-dose-only effect, or another doubt; inactive = no such curve, though single readings can be large; an effect the other way counts as inactive or inconclusive.

SMILES	AMA1 RON2 block	Pf growth 96h	Cycloheximide cs	HCV inhibitor	Pf growth 48h	Shiga inhibitor
CN(C)CC[C@@](O)(c1ccccc1)c1ccccc1Cl	/	11µM*	/	/	?	/
O=S(=O)(Nc1ccc(C(O)(C(F)(F)F)C(F)(F)F)cc1)c1cccc2ccccc12	2%	/	/	/	/	/
CC(=O)Nc1ccc(/C(C)=N/NC(=O)c2ccncc2)cc1	21%	1%	12	-7%	22%	39
CCN(CC(O)Cn1c2ccccc2c2ccccc21)S(=O)(=O)c1ccc(C)cc1 (stereo unspecified)	1%	/	-1	3.2µM*	/	-7
CC1CCCN(C(=O)c2ccc([N+](=O)[O-])o2)C1 (stereo unspecified)	-6%	?	-2	-9%	13µM*	-2
CC(=NNC(=O)c1cccc(S(=O)(=O)N2CCCC2)c1)c1ccccc1	13%[11.6 µM]	/	/	33%	/	/
CC(C)(C)OC(=O)N/N=C/c1cccc([N+](=O)[O-])c1	0%	?	50*	-15%	i	82*
CCOC(=O)C1=C[C@@H](C(=O)OCC)[C@@H]2C3=C(C(=O)C2(C)C)[C@H](c2ccccc2)[C@@H]2C(=O)N(c4ccccc4)C(=O)[C@@H]2[C@@H]3C1	/	/	-2	/	/	-5
CC(C)C(=O)N1CCCC1(C)C(=O)Nc1cccc(Oc2ccccc2)c1 (stereo unspecified)	-5%	/	/	/	/	/
CCOC(=O)c1c(C)c(C(=O)Nc2ccc3c(c2)OCCO3)c(C)n1C	-3%	40%	22*	?	?	55*
O=S1(=O)C=C[C@@H](COCc2ccccc2)N1Cc1ccc(Br)cc1	17%	/	/	/	/	/
CCN(CC)CCCN1C(=O)c2oc3ccccc3c(=O)c2C1c1cccs1 (stereo unspecified)	/	/	19	-16%	10%	-4
O=C(NCCc1cccs1)c1ccc(Cl)c(Cl)c1	32%	51%	44*	-19%	61%	72*
CC(C)CNC(=O)c1ccccc1NC(=O)CN(c1ccccc1)S(=O)(=O)N(C)C	5%	-1%	0	-29%	10µM*	-8
COC(=O)Nc1ccc(S(=O)(=O)N2c3ccccc3CCC2C)cc1 (stereo unspecified)	5%	65%	-4	-21%	15µM*	-4
COc1ccc(N=Nc2cc(C)c(O)c(CN3CCCCC3)c2)cc1	20µM*	0.26µM*	11	-16%	0.26µM*	16
Cc1c(NC(=O)c2cccc(NS(C)(=O)=O)c2)c(=O)n(-c2ccccc2)n1C	-6%	-4%	-1	15%	0%	14
COc1cccc(NC(=O)Nc2ccc3c(c2)nc(C)n3C)c1	-8%	41%	26*	?	111%	58*
COc1ccc(CCCc2nc3ccccc3[nH]2)cc1	-6%	?	22*	8%	?	70
c1ccc2c3c([nH]c2c1)C(C1CCCCC1)N(Cc1ncc[nH]1)CC3 (stereo unspecified)	?	?	9	2%	2.1µM*	-5
CC(C)CCC[C@@H](C)[C@H]1CC[C@H]2[C@@H]3CC=C4C[C@@H](O)CC[C@]4(C)[C@H]3CC[C@]12C	/	13%	7	/	-3%	-9
Cc1ccc(OCC(=O)N(Cc2ccccc2)c2ccccn2)cc1	-3%	227%	32*	6%	-18%	3
Cc1noc(C)c1COc1ccccc1C(=O)N1CCN(S(=O)(=O)c2ccccc2Br)CC1	19%	/	/	?	/	/
CN[C@@H](CO)C(=O)NC[C@H]1O[C@@H](n2cnc3c(=O)[nH]c(N)nc32)[C@H](O)[C@@H]1O	3%	/	/	/	/	/
COc1ccc(-n2nc(C(=O)NCC(=O)NCCc3ccc(OC)c(OC)c3)c3ccccc3c2=O)cc1Cl	4%	-26%	-2	?	?	-10
SMILES	AMA1 RON2 block	Pf growth 96h	Cycloheximide cs	HCV inhibitor	Pf growth 48h	Shiga inhibitor
COc1ccc([C@]23Cc4ccccc4C(O2)c2c(cc(C)n(Cc4ccccc4)c2=O)O3)cc1	/	?	9	/	?	i
COc1ccc(-c2csc(NC(=S)NC(=O)c3ccco3)n2)cc1Br	23%	?	10	2%	-20%	4
COc1ccc(NC(=S)Nc2ccc3snnc3c2)cc1	-7%	18%	24*	?	0%	34*
CC(=O)NC(c1cccc(F)c1)c1nc(-c2ccc(N(C)C)cc2)cs1 (stereo unspecified)	-19%	/	/	/	/	/
O=C(NNc1nc2ccccc2s1)Nc1ccc(Cl)c(Cl)c1	62%	118%	40*	-4%	20%	60*
O=C(CSc1nc2ccccc2c(=O)n1Cc1ccco1)N1CCN(c2ccccc2)CC1	-13%	-4%	14	?	29%	35
COC(=O)c1ccc(NC(=O)c2cc[n+]([O-])cc2)cc1	0%	12%	-2	14%	?	/
Cc1cc(C)nc(Nc2n[nH]c(-c3ccc(N)cc3)n2)n1	7%	/	36*	-9%	118%	72*
CC(C)CSCC1OC(n2cnc3c(N)nccc32)C(O)C1O (stereo unspecified)	8%	/	/	/	/	/
C[C@@H]1CN([C@H](C)CO)C(=O)CCCn2nncc2CO[C@@H]1CN(C)S(=O)(=O)c1ccc2ccccc2c1	0%	/	/	/	/	/
N/C(=N\OC(=O)/C=C/c1ccccc1Cl)c1ccccn1	59%	27%	20	4%	395%	47
CC(=O)Nc1ccc(/C(C)=N/Nc2nc(Nc3cccc4ccccc34)nc(N3CCOCC3)n2)cc1	10%	?	9	?	13µM*	5
O=C1N/C(=N\c2ccccn2)SC1Cc1ccccc1Cl (stereo unspecified)	33%	?	5	-7%	?	22
Cc1ccc(C)c(NC(=S)Nc2cccc3cnccc23)c1	9%	9.3µM*	1	?	?	-11
CCNc1nc(-c2sc(NC(=O)C(C)(C)C)nc2C)c(-n2cc(-c3ccccc3)nn2)s1	-17%	/	/	/	/	/
O=C(CC1CCCCC1)NC1CCCC1	13%	/	19*	0%	25%	26
O=C1C(=O)N(CCCN2CCOCC2)C(c2ccc([N+](=O)[O-])cc2)/C1=C(/O)c1ccc2c(c1)OCO2 (stereo unspecified)	10%	?	15	14%	-22%	-4
CCOc1ccc(NC(=O)Nc2c(C)n(C)n(-c3ccccc3)c2=O)cc1	15%	-20%	-4	4%	-1%	-4
O=C(Nc1ncccn1)c1ccc(Cl)c([N+](=O)[O-])c1	4%	8%	-6	20%	?	/
